Screening results from PubChem BioAssay.
In the library only some 3.5% were active in any assay of this set; here they are far more common.
rCAG binder: r(CAG) repeat RNA binding; 1.3% of 370,000 active; inhibition, % at 3 µM; TO-PRO-1 dye displacement fluorescence; AID 651821;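 active = inhibition above the plate cutoff, the mean of all test compounds on that plate plus 3 SD, cut at about 35% in these data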;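 also: 0% = DMSO alone and 100% = 100 µM mitoxantrone as full dye displacement; higher means more dye released from RNA so lower well fluorescence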
DNMT1 block: blocks human DNA methyltransferase DNMT1. AID 588458. inhibition (reported as % activation of signal), % at 10 µM. 0.83% of 360,000 active. P26358. DNMT1 molecular beacon, Hinp1I cleavage, fluorescence; in the data active = inhibition above about 50%
Target sequence (P26358 504-1616 limits assumed): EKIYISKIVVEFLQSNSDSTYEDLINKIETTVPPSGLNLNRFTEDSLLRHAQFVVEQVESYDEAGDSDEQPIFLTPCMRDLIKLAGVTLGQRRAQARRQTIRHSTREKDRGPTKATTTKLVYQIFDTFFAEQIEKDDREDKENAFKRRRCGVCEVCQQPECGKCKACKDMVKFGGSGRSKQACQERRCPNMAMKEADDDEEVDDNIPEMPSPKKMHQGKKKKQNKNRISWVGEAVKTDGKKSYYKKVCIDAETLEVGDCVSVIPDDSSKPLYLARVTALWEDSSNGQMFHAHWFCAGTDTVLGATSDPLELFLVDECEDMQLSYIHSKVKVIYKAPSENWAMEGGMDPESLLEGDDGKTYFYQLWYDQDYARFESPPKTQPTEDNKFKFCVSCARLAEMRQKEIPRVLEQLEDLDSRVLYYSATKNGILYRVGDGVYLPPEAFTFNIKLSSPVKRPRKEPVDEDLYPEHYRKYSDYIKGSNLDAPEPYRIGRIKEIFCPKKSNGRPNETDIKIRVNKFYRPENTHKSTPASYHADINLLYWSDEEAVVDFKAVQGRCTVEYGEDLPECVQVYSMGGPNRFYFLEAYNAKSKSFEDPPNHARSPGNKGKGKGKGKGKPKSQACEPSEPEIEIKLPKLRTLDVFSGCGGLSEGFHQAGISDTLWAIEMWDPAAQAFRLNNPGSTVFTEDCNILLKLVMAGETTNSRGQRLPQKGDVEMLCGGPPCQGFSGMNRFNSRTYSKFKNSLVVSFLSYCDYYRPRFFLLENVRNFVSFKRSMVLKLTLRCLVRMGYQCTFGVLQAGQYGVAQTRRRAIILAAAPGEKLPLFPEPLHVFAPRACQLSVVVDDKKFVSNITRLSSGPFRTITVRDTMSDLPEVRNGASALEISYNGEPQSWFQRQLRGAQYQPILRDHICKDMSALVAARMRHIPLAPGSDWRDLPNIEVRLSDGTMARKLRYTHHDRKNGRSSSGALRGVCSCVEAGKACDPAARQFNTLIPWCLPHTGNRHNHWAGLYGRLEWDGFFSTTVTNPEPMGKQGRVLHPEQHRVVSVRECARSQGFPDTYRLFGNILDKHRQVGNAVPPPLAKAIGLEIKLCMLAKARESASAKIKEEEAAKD
UHRF1 MBD2 ctr: human UHRF1 methylated DNA binding inhibitors; AID 687016; 0.75% of 370,000 active; UHRF1 binding to methylated oligo, TR-FRET; Q96T88; inhibition, % at 4.4 µM; in the data active = inhibition above about 21%;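 also: UHRF1 SRA domain binding a hemimethylated CpG hairpin DNA probe; 0% = median of test compound wells and 100% = reference inhibitor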
MBD2 DNA inh: MBD2-methylated oligo binding inhibition; Q9UBB5; TR-FRET, MBD2 binding to methylated oligonucleotide; inhibition, % at 4.4 µM; 0.31% of 370,000 active; AID 686964; in the data active = inhibition above about 13%
PG9 binder: small molecules binding HIV-1 gp120 antibody PG9; 0.43% of 360,000 active; AID 624416; inhibition, % at 6.7 µM; TR-FRET gp120-PG9 antibody binding; in the data active = inhibition above about 8.5%
LEDGF integ inh: blocks HIV-1 LEDGF/p75-dependent DNA integration; AID 743269; inhibition, % at 3.7 µM; TR-FRET IN-LEDGF/p75 DNA integration, Eu/Cy5; 0.64% of 370,000 active;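 active = inhibition above the screen-wide mean plus 3 SD, cut at about 13% in these data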;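 also: signal is the Cy5 over europium emission ratio at 671 and 618 nm; 0% = plate median of compound wells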
rCAG binder conf: r(CAG) RNA repeat binding, confirmation; shares compounds with rCAG binder; TO-PRO-1 dye displacement fluorescence; inhibition, % at 3 µM; 70% of 4,300 active; AID 652065;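 active = inhibition above a per-plate cutoff, the mean inhibition of sample wells plus 3 SD, cut at about 35% in these data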;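 also: loss of TO-PRO-1 fluorescence as compound displaces dye from 1x1 AA loop RNA; 0% = DMSO only wells and 100% = 100 µM mitoxantrone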
DNA CAG counter: counter-screen for rCAG RNA binders: DNA CAG dye complex inhibitors | shares compounds with rCAG binder | d(CAG) DNA oligo TO-PRO-1 dye displacement, fluorescence | inhibition, % at 3 µM | 94% of 4,300 active | AID 652068;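 active = inhibition above its plate's cutoff, the mean test-well inhibition plus 3 SD, cut at about 4.8% in these data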;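 also: 0% = DNA dye mix with DMSO and 100% = 100 µM mitoxantrone; hits displace the dye from DNA and so lower well fluorescence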
dCAG dye DR: DNA CAG dye complex inhibition, dose response counter-screen; IC50, µM; DNA CAG/GTC duplex TO-PRO-1 dye displacement fluorescence; 20% of 250 active; shares compounds with rCAG binder; AID 686960; in the data active = IC50 below about 10 µM
An asterisk follows results filed as active; i = inactive; nt = no result given.

SMILES | rCAG binder | DNMT1 block | UHRF1 MBD2 ctr | MBD2 DNA inh | PG9 binder | LEDGF integ inh | rCAG binder conf | DNA CAG counter | others
Cc1ccc(S(=O)(=O)c2c(C)cc(C)[nH]c2=O)c(C)c1 | 0.1 | 1.2 | 1.0 | 0.7 | -0.3 | 2.9 | nt | nt
Cc1ccc(C(=O)Nc2scc(-c3ccccc3)c2C(=O)O)o1 | 12.9 | -1.2 | 1.6 | 2.7 | 0.4 | -2.4 | nt | nt
O=C(O)c1ccc(Cl)c(S(=O)(=O)Nc2cccc(C(=O)Nc3cccc(C(F)(F)F)c3)c2)c1 | 39.1* | 0.2 | 1.1 | 2.9 | 0.0 | -2.2 | 24.1 | 7.9*
CC(C)(C)c1nc(NC(=O)Nc2ccccc2)sc1Br | 36.2* | -14.2 | 2.2 | -2.2 | -0.7 | 0.1 | 15.6 | 15.7*
C#CCNC(=O)C[C@@H]1C[C@@](CCC(=O)OCC)(C(=O)OCC)C2=CCCCN2C1=O | 2.1 | nt | -2.2 | 4.5 | nt | 0.4 | nt | nt
N/C(=N\C(=S)Nc1ccc2c(c1)OCO2)c1ccccc1 | 4.8 | 6.6 | 0.3 | -2.2 | -1.4 | -2.1 | nt | nt
COc1ccc(NC(=O)NC(C)(C(F)(F)F)C(F)(F)F)cc1 | -1.1 | 3.8 | 1.0 | -4.5 | 1.8 | 4.3 | nt | nt
O=C1NC(c2cc(Cl)cc([N+](=O)[O-])c2O)Nc2ccccc21 (stereo unspecified) | 34.6* | -9.7 | -1.2 | -5.7 | 0.6 | -0.4 | 79.7* | 45.5*
COC(=O)[C@]12CCCCC=C1N(Cc1ccc(OC)cc1)C(=O)[C@@H]2CC(=O)N1CCCC1 | -0.5 | nt | 2.5 | 1.6 | nt | -4.3 | nt | nt
Nc1ncc(Br)cc1S(=O)(=O)Nc1cc(C(F)(F)F)cc(C(F)(F)F)c1 | 80.8* | -14.7 | 5.7 | -2.1 | 1.1 | -1.9 | 65.0* | 27.0* | dCAG dye DR=i
O=C(CC(C(=O)O)c1ccc(Cl)cc1)c1ccc(Cl)c(Cl)c1 (stereo unspecified) | 30.8 | 1.7 | 0.1 | -4.6 | 0.1 | 2.8 | nt | nt
O=C(CCCCCN1C(=O)C2C3C=CC(C3)C2C1=O)Nc1ccc(Cl)cc1 (stereo unspecified) | 0.5 | nt | -1.2 | -9.6 | nt | -0.9 | nt | nt
O=C(C(=O)N1CCC(CNS(=O)(=O)c2ccc(C(F)(F)F)cc2)CC1)c1cc2ccccc2o1 | 4.5 | nt | 0.7 | -0.6 | -1.1 | -5.8 | nt | nt
COc1ccc(-n2c(SCC(=O)C(C)(C)C)nc3c(sc(=S)n3-c3ccccc3)c2=O)c(OC)c1 | 11.0 | -6.1 | -0.6 | -1.8 | -2.2 | -1.6 | nt | nt
COc1ccccc1NC(=O)c1cc2ccc(O)cc2o/c1=N\O | 45.9* | -5.7 | -2.0 | 1.6 | -0.8 | -1.4 | 27.3 | 7.5*
COC(=O)c1cc2c(c3c4cc(C)ccc4n(S(=O)(=O)c4cccc(C)c4)c13)C(=O)N(Cc1ccc(N(C)C)cc1)C2 | 13.2 | nt | -0.2 | -0.1 | -2.2 | 1.0 | nt | nt
O=C(O)c1ccc(Nc2nc(-c3ccccc3)nc3ccccc23)cc1 | 36.6* | 2.3 | 0.5 | -7.2 | 0.5 | 8.6 | 22.8 | 5.5*
CCOc1ccc(NS(=O)(=O)c2ccc(NC(=O)C3CC3)cc2)cc1 | 1.6 | -1.2 | -2.8 | -9.4 | 0.3 | -1.2 | nt | nt
Cc1noc(NS(=O)(=O)c2ccc(NC(=O)CCCOc3ccc(Cl)cc3Cl)cc2)c1C | 86.8* | -5.2 | -2.5 | -1.0 | -0.9 | 0.8 | 73.2* | 37.6*
O=C(O)CCn1cc(/C=C2\NC(=S)N(c3ccccc3)C2=O)c(-c2ccc(Br)cc2)n1 | 41.0* | -5.7 | 1.2 | 0.2 | -1.7 | -2.8 | 38.8* | 9.4*
O=C(O)c1cccc(N2C(=O)c3ccc(Oc4ccc(Cl)cc4)cc3C2=O)c1 | 43.6* | 0.5 | 1.0 | 1.5 | 1.2 | -0.3 | 42.1* | 9.9*
